Assay results taken from PubChem BioAssay (NCI).
Compounds without any hit were thinned out: in the full panel of roughly 83,000, 20% have a hit.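 Activity criterion: percent growth below 10, measured after cells in 96-well plates were exposed to a single compound concentration for 48 hours.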 Unmarked numbers belong to inactive results. Active and inactive are the calls of the source.

How the values were obtained:
Assay in all cases: NCI-60 one-dose screen, 48 h (100 = growth as untreated, 0 = no growth, -100 = all killed)
Settings in all cases: 10 µM unless noted
[1] = system: NCI-H23 lung
[2] = system: NCI-H226 lung
[3] = system: NCI-H322M lung
[4] = system: HOP-62 NSCLC
[5] = system: NCI-H460 lung
[6] = system: HOP-92 NSCLC
[7] = system: A549/ATCC NSCLC
[8] = system: 786-0 renal
[9] = system: COLO 205 colon
[10] = system: DU-145 prostate
[11] = system: MALME-3M melanoma
[12] = system: MDA-MB-231 breast
[13] = system: RXF 393 renal
[14] = system: SF-268 CNS
[15] = system: SF-295 CNS
[16] = system: SF-539 CNS
[17] = system: UACC-257 melanoma
[18] = system: M14 melanoma
[19] = system: NCI-H522 lung
[20] = system: K-562 leukemia

Structure (SMILES)	growth [1]	growth [2]	growth [3]	growth [4]	growth [5]	growth [6]	growth [7]	growth [8]	growth [9]	growth [10]	growth [11]	growth [12]	growth [13]	growth [14]	growth [15]	growth [16]	growth [17]	growth [18]	growth [19]	growth [20]
COc1ccc(N(CC(=O)NCCC[Te]c2ccccc2)C(=O)CCSC2=C(C)C(=O)c3ccccc3C2=O)cc1	-49.3% (active)	-54.8% (active)	2.85% (active)	-46.4% (active)	-73.5% (active)	-49.8% (active)	-52.4% (active)	-22.1% (active)	-97.9% (active)	-10.1% (active)	-11.7% (active)	-61.6% (active)	-26.5% (active)	3.17% (active)	-50.1% (active)	-62.6% (active)	0.434% (active)	-38.3% (active)	–	–
COc1ccc(C/C(C)=C(\c2ccc(OCCN3CCOCC3)cc2)c2ccc(OC(=O)Cc3ccccc3)cc2)cc1	-18.3% (active)	–	-8.3% (active)	-74.1% (active)	-73.3% (active)	-76.7% (active)	0.132% (active)	-94.7% (active)	-90.1% (active)	9.74% (active)	-79.5% (active)	-48.4% (active)	-83.3% (active)	-21.3% (active)	-57.6% (active)	-85.4% (active)	-89.2% (active)	–	-87.6% (active)	-24.7% (active)
CN1CCC(O)(c2ccc(F)cc2)C(C(=O)c2ccc(F)cc2)C1 (configuration not stated)	99.3%	–	98.7%	97.2%	109%	96.4%	101%	102%	115%	107%	84.6%	104%	103%	106%	110%	96.8%	106%	106%	78.9%	99.1%
CCC(C)(C)[C@H](NC(=O)[C@H]1CCCCN1C)C(=O)N(C)[C@H](C[C@@H](OC(C)=O)c1nc(C(=O)N[C@@H](Cc2ccccc2)C[C@H](C)C(=O)O)cs1)C(C)C	29.8%	-44.7% (active)	41.5%	15%	5.25% (active)	19.4%	13.1%	10.8%	-51.2% (active)	0.164% (active)	27.4%	15.7%	38.4%	23.3%	-7.51% (active)	-31% (active)	55.5%	-19.3% (active)	–	6.58% (active)
C=CCc1cc2c(cc1OCC)OCO2	95.6%	99.3%	114%	64.7%	102%	81.1%	88.9%	92.4%	108%	108%	116%	110%	–	94.8%	93.6%	99.1%	105%	92.9%	–	114%
COC(=O)[C@H](Cc1c[nH]c2ccccc12)NC(=O)[C@@H](OC)[C@@H]1Cc2cc3cc(OC4CC(OC5CC(O)C(O)C(C)O5)C(O)C(C)O4)c(C)c(O)c3c(O)c2C(=O)[C@H]1OC1CC(OC2CC(OC3CC(C)(O)C(O)C(C)O3)C(O)C(C)O2)C(O)C(C)O1 (some centres not stated)	-20.3% (active)	-38.6% (active)	6.45% (active)	9.74% (active)	6.58% (active)	-13.9% (active)	12.7%	1.54% (active)	-39.5% (active)	12.5%	-47% (active)	-14% (active)	-85.9% (active)	-10.1% (active)	-6.35% (active)	-35.3% (active)	-5% (active)	-60.2% (active)	–	4.37% (active)
CC1(C)CN1P(=O)(N1CC1(C)C)N1CC1(C)C (configuration not stated)	105%	109%	111%	102%	112%	103%	91%	109%	107%	121%	110%	107%	119%	106%	115%	109%	89.3%	98.8%	–	109%
NC(=Nc1ccccc1)N[N+](=O)[O-]	93.7%	90.1%	109%	104%	105%	118%	107%	113%	107%	111%	103%	115%	95.2%	102%	113%	–	112%	99.9%	–	–
c1cnc2[nH]cc(-c3csc(-c4cn(CCCCN5CCCCC5)c5ccccc45)n3)c2c1	95.2%	95.3%	87.4%	82.4%	76.3%	48.3%	83.6%	80.7%	6.47% (active)	107%	92.8%	83.3%	87.3%	86.1%	94.8%	86.5%	112%	50.2%	–	10.9%
Cc1cc(C)cc(Nc2nc3c(s2)CC[C@@]2(C)C3=CC[C@@H]3[C@@H]2CC[C@]2(C)C(=O)CC[C@@H]32)c1	76.9%	49.9%	79.9%	90%	49.5%	70.7%	72.9%	31%	92.5%	41.2%	79.6%	77.5%	-7.45% (active)	67.4%	42.9%	23%	87.9%	83.4%	–	17.1%
Nc1ccc2c(c1)oc1ccccc12	97.3%	93.1%	102%	103%	111%	89.4%	89%	95.7%	123%	103%	–	80.2%	92.4%	83.3%	102%	104%	92.6%	101%	–	89.5%
COc1cccc(C=NC(Cc2cnc[nH]2)C(=O)O)c1O (configuration not stated)	107%	94.8%	95.5%	87.6%	107%	56%	91.5%	97.2%	122%	121%	–	102%	3.56% (active)	112%	70.3%	93.1%	46.7%	–	–	135%
Cc1c(O)c(CN(CCCl)CCCl)cc(CN(CCCl)CCCl)c1O	102%	95.6%	94.8%	102%	31.4%	47.3%	67.8%	99.6%	78.1%	107%	93.1%	93.5%	97.6%	88.4%	93.9%	82.5%	92.8%	92.4%	–	103%
C=CC1=C[C@@H]2[C@@H]3O[C@]4(CC[C@H](O4)[C@@H](C)C[C@@H](O)C3=O)C[C@H](O)C3=NCC[C@@]32CC1	-34.6% (active)	-29.2% (active)	-23.4% (active)	-20.3% (active)	-28.9% (active)	-22.3% (active)	-3.33% (active)	-28.3% (active)	-25.6% (active)	-26.7% (active)	-82.2% (active)	-29.2% (active)	-67.3% (active)	-35.8% (active)	-35.9% (active)	-43.6% (active)	-31.5% (active)	-79% (active)	–	5.48% (active)
COc1ccc(Nc2ccnc3cc(Cl)ccc23)cc1CN(CCCl)CCCl	-46.7% (active)	22.9%	-34% (active)	-38.8% (active)	-18.2% (active)	-39% (active)	1.03% (active)	-53.3% (active)	-37.1% (active)	-26.4% (active)	-85.3% (active)	0.96% (active)	-72.3% (active)	-29.3% (active)	-24.8% (active)	-75.8% (active)	-39.1% (active)	-58.4% (active)	–	0.691% (active)
